PostGolgi ctrl: yeast control strain growth, post-Golgi counter-screen; efflux-deficient yeast background strain, growth absorbance A615, 16 h; inhibition, % at 10 µM; 98,000 tested, 5% active
PostGolgi yeast: growth inhibition of a yeast mutant, post-Golgi transport screen; post-Golgi transport phenotypic cell assay; inhibition, % at 10 µM; AID 739; 98,000 tested, 0.9% active;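 note: yeast cells grown in 1536-well plates; yeast grown about 18 h at 30C before absorbance read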
Candida biofilm: kills Candida albicans biofilms; C. albicans biofilm + clotrimazole, Alamar Blue; inhibition, % at 6 µM; 85,000 tested, 0.14% active;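 active = inhibition above 20%; inactive = inhibition below 20%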;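 note: preformed 24 hr biofilms exposed to compound for 48 hr; 0% = biofilm without compound and 100% = blank killed by clotrimazole plus chlorhexidine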
EphB4 antag: EphB4-ephrin-B2 interaction antagonism; P54760; EphB4 LBD / TNYL-RAW-Alexa532 peptide, fluorescence polarization; inhibition, % at 7 µM; 97,000 tested, 0.15% active; AID 720;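 active = inhibition above the screen-wide mean inhibition plus 3 SD, cut at about 15% in these data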;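 note: 0% = DMSO wells and 100% = excess unlabeled TNYL-RAW peptide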
Target sequence (P54760 whole entry, looked up, the tested form may be a part): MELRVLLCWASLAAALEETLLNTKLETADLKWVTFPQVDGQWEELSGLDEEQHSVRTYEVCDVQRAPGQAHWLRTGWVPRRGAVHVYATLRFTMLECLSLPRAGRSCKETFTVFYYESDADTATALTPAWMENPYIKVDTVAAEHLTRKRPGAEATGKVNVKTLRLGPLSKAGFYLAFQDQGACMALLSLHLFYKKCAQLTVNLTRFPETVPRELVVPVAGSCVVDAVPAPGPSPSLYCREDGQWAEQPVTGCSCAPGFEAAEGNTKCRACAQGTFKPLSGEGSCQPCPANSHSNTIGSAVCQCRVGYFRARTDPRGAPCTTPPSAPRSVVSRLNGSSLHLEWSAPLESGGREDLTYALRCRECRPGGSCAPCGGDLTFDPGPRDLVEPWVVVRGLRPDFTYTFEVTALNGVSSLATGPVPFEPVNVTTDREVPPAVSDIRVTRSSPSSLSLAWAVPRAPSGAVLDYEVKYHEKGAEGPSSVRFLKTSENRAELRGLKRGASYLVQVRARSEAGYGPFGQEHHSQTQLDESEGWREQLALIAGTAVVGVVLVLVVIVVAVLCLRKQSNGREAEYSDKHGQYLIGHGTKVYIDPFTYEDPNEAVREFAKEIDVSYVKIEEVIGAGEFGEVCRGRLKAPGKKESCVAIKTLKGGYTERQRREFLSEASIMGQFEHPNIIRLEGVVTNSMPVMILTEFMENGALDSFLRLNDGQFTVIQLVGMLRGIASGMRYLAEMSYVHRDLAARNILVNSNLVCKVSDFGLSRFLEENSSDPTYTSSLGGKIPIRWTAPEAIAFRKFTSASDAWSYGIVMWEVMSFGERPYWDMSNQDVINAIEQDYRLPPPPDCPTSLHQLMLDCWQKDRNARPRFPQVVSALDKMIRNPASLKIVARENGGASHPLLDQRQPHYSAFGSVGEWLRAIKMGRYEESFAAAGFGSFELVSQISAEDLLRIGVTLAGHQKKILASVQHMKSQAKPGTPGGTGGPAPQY
* hit, by the source's call; . = not tested or not shown. Rows were chosen to be rich in hits. Some 5.2% of all compounds tested hit in one or more screens of this group. Cut-off read from the data, not from the text of the source, unless noted: active = inhibition above about 30%; inactive = the rest.

SMILES	PostGolgi ctrl	PostGolgi yeast	Candida biofilm	EphB4 antag
CCOC(=O)C(O)(c1ccc(N(CC)S(=O)(=O)c2ccccc2)cc1)C(F)(F)F (stereo not drawn)	38.5*	5.0	.	0.8
CCOC(=O)c1cc(C)n(CCc2cnc[nH]2)c1C	-1.8	3.0	8.8	.
Fc1ccccc1CCNCc1cccc(Cl)c1Cl	5.8	-1.9	.	4.5
COc1cc2[nH]c(=O)n(-c3ccccc3)c(=O)c2cc1OC	0.8	31.2*	-6.0	4.2
CC(Cc1ccccc1)[n+]1cc(/N=C(\[O-])Nc2ccccc2)on1 (stereo not drawn)	9.3	-7.4	3.3	-0.6
O=c1c2ccccc2nc(-c2ccc(-c3ccccc3)cc2)n1-c1ccncc1	85.9*	100.5*	.	8.6
CCCCCCCSc1cc(OC)c(CCNC)cc1OC	49.4*	0.0	.	2.4
CCn1nc(-c2cccs2)nc2c(=O)n(C)c(=O)nc1-2	99.7*	104.6*	.	.
CCOC(=O)c1c(-n2c(C)cc(C=C3C(=O)NC(=S)NC3=O)c2C)sc2c1CCCC2	41.8*	96.8*	.	1.6
OC(Cn1c2ccccc2c2ccccc21)C[n+]1cccc2ccccc21 (stereo not drawn)	-3.4	-2.9	.	-4.1
CC(=O)OC1(c2ccccc2)CCN(C)C(C)C1C (stereo not drawn)	.	.	11.1	-7.3
O=c1[nH]c(=O)n(Cc2ccc(F)cc2)c(O)c1C=NCCN1CCCCC1	32.5*	17.6	8.8	-8.7
CC(C)Cc1[nH]c(=O)c(C#N)c2c1CCC2	-3.9	34.9*	1.3	0.6
CCN(c1ccc(C(O)(C(=O)OC)C(F)(F)F)cc1)S(=O)(=O)c1ccccc1 (stereo not drawn)	-4.7	4.3	0.6	.
O=C(CNC(=O)c1ccccc1)Nc1ccc(Br)cc1C(=O)c1ccccc1	30.8*	-5.5	.	1.3
COc1cc2[nH]c(=O)n(-c3cccc(Cl)c3)c(=O)c2cc1OC	16.8	-11.2	5.4	-1.8
O=C(CCN1C(=O)COc2ccccc21)N1CCC2(CC1)OCCO2	-6.0	-2.4	5.5	-0.8
COc1ccccc1N1CCN(Cc2ccccc2F)CC1	-1.3	36.2*	9.2	.
O=C1CC(C(=O)N2CCC3(CC2)OCCO3)CN1CCc1ccccc1 (stereo not drawn)	31.6*	-4.2	5.4	5.3
CCOP(=O)(C(NC(=O)c1ccccc1Cl)=C(Cl)Cl)c1ccccc1 (stereo not drawn)	-1.5	-9.0	68.8*	-0.1
O=C(C1CC(=O)N(C2CCCCC2)C1)N1CCC2(CC1)OCCO2 (stereo not drawn)	4.0	21.1	3.6	4.9
COc1ccccc1N(CC(=O)NC1CCCC1)C(=O)c1cnn(C(C)C)c1	.	.	9.6	5.4
Cc1cc(N2C(=O)C3CCCN3C2c2sccc2C)no1 (stereo not drawn)	-5.1	35.8*	5.8	-8.2
COC(=O)C1C2c3ccccc3OC1(C)N=c1s/c(=C/c3cnn(C)c3C)c(=O)n12 (stereo not drawn)	47.8*	4.0	4.4	7.7
O=C(c1ccccc1F)c1cn(CC(=O)N2CCCCC2)c2ccccc12	21.6	4.5	-4.5	-0.2
O=C(CN1CCCCC1)NCC(=O)Nc1ccc(Br)cc1C(=O)c1ccccc1	13.6	-3.1	.	-9.5
CC(=O)C1C2c3ccccc3OC1(C)N=c1s/c(=C/c3cnn(C)c3)c(=O)n12 (stereo not drawn)	10.7	2.1	3.4	-1.1
CCOP(=O)(OCC)C(NC(=O)c1ccccc1Cl)=C(Cl)Cl	-1.2	-6.3	.	3.3
CC(=NCCN1CCCCC1)c1c(O)n(-c2ccc(Cl)cc2)c(=O)[nH]c1=O	4.1	-0.5	8.1	-5.4
O=c1c2ccccc2nc(N2CCCC2)n1-c1ccc(Cl)cc1	17.6	-3.4	7.6	5.1

Screening data as filed in PubChem BioAssay.
